The results in this text go back to PMC12864922, “TDP-43 directly inhibits mRNA accumulation in neurites through modulation of mRNA stability”.

Whole data set: some 9,900 sequences, median “r (bound/input frequency ratio)” near 0.7, cut for the highest 2% near 6.5. For the sample, the highest values were picked, then their nearest neighbours and some sequences at random.

Sequences and labels used below:
B1: ENSMUSG00000058297.104|Spock2 (ssRNA)
RNA: GGGAGUUCUACAGUCCGACGAUCGCUUCGAUAUCCGCAUGCUAACCACGGUCUUGUGGUGAUGAGGCAGGACCUGUACACACAGCAAGGCUUACUAUCCGUCUCCUGACAUCCGAAGAGCUCGUCGCAGGUGUGUCUAAUGGCCCUUGGGCUGCACGUGGUUAAGCAUAGCUGUCUCUGUGGCCCAACACAAAGAGGUAAACUUACUUAAAACACAGGGGUUUUGUUGCUGUUUGUUUUUUGUUAGUUUGUUUGUUGAUAAUUGGAUUGAGGAGUUAAUCCUCUGUCACAAUGUCAAAAGCAUCUCUUGCGGUCGCACUAGUGUGGAAUUCUCGGGUGUCAAGG
B2: ENSMUSG00000043670.53|Diras1|229:234 (ssRNA)
RNA: GGGAGUUCUACAGUCCGACGAUCGCUUCGAUAUCCGCAUGCUACCUACAGUAAGGUUGGGCUCCAUCCCUGCCUCUUCACACCUCCAUAGCUUCAUCCUUUGCAGACCUCUCCCUCUAUAUCUCUUUGCUCCCCCACCCCCAUUCUAUCUGCACCCCACAACCACACACUGGAGGUUUGAUCCCUGUGGAUCUGAAAACAGGGACCUGGCUAAGGAACUGCUCAUCCCAGUCAGGCCCAGAGAGGUUACCUUGCCUCUCCAUCUCUGUCCCACACACCCCAGCCAUGCCCACUGUCCCUGUCCCUCUUGCGGUCGCACUAGUGUGGAAUUCUCGGGUGUCAAGG
B3: ENSMUSG00000029636.33|Wasf3|33:37;79:83 (ssRNA)
RNA: GGGAGUUCUACAGUCCGACGAUCGCUUCGAUAUCCGCAUGCUAUCCCUGUAGCUUUAGUCCCUUUUGUAUUAACACACACAUUUGCUUCUGCACAUCCUUCUGGAUUUGUUGAGUAUUUACACACAAAUACUUAAGUGCCACAGAACACAGCACACCGUGCUGCACACCAGGAAACUCGCAGUAUUAGUGCAUCACCCUGGAACAGCAUCUUGCUUCCCUCUCAGCCGUGAGAGUCCCCUCUCCUGUCCAUCCUGAUUUGGUGGGCUUGCCACGUAUCUGCGCAGCUGCCCCACGUCAGCUCUCUCUUGCGGUCGCACUAGUGUGGAAUUCUCGGGUGUCAAGG
B4: ENSMUSG00000004113.19|Cacna1b|119:123 (ssRNA)
RNA: GGGAGUUCUACAGUCCGACGAUCGCUUCGAUAUCCGCAUGCUAACCCUUACCUAGGGCAGCGUCUGGACAGUGAGGCCUCCGCCCACACCCUGCCUGAGGAUACACUCACCUUUGAAGAGGCAGUGGCCACCAACUCUGGCCGCUCCUCCAGGACUUCCUAACACACCUCCCUCACUUCCCAAUCCCACCCUCUCCGCCGUGUACCCAAUGGCUAUCACUGCACUUUGGGACUCAGCACUGGCGUCCGGGCGCGGCACAGCUACCACCACCCCGAUCAGGACCACUGGUGCUAGCUGCACCACCUCUUGCGGUCGCACUAGUGUGGAAUUCUCGGGUGUCAAGG
B5: ENSMUSG00000028439.148|Fam219a (ssRNA)
RNA: GGGAGUUCUACAGUCCGACGAUCGCUUCGAUAUCCGCAUGCUAAGGCUGGAAGCAAGAGAUAAGGCUGGCCUCCUGUGCCCCAUUGCCAUUUCACCCUAGCUCAAAGUCCAGGAGCCAGGCUUCCAGAAAGGCUCUUCAAGAGCAAGCUUAAGGAAAUACAGUGAGCCAAGUGGCUGUAUGAUAUGGUAUGGUAUGGUAUGGUAUGGUAUGGUAUGGUAUGCACAUGUGUGUGCAUGUGUGUGUGCCUGUGUGUGUGCGUGUGCGUGUGUGUAUGUGUGUGCGUGUGUGUGUGUGUGUGUUGUCUCUUGCGGUCGCACUAGUGUGGAAUUCUCGGGUGUCAAGG
B6: ENSMUSG00000028439.141|Fam219a (ssRNA)
RNA: GGGAGUUCUACAGUCCGACGAUCGCUUCGAUAUCCGCAUGCUACCACACCGCCCUGCCACCCCCAGUCUUCUGUCUAUUGGUUCCAGGCUGGAAGCAAGAGAUAAGGCUGGCCUCCUGUGCCCCAUUGCCAUUUCACCCUAGCUCAAAGUCCAGGAGCCAGGCUUCCAGAAAGGCUCUUCAAGAGCAAGCUUAAGGAAAUACAGUGAGCCAAGUGGCUGUAUGAUAUGGUAUGGUAUGGUAUGGUAUGGUAUGGUAUGGUAUGCACAUGUGUGUGCAUGUGUGUGUGCCUGUGUGUGUGCGUGCUCUUGCGGUCGCACUAGUGUGGAAUUCUCGGGUGUCAAGG
B7: ENSMUSG00000028439.147|Fam219a (ssRNA)
RNA: GGGAGUUCUACAGUCCGACGAUCGCUUCGAUAUCCGCAUGCUAGGUUCCAGGCUGGAAGCAAGAGAUAAGGCUGGCCUCCUGUGCCCCAUUGCCAUUUCACCCUAGCUCAAAGUCCAGGAGCCAGGCUUCCAGAAAGGCUCUUCAAGAGCAAGCUUAAGGAAAUACAGUGAGCCAAGUGGCUGUAUGAUAUGGUAUGGUAUGGUAUGGUAUGGUAUGGUAUGGUAUGCACAUGUGUGUGCAUGUGUGUGUGCCUGUGUGUGUGCGUGUGCGUGUGUGUAUGUGUGUGCGUGUGUGUGUGUGUGCUCUUGCGGUCGCACUAGUGUGGAAUUCUCGGGUGUCAAGG
B8: ENSMUSG00000028439.137|Fam219a (ssRNA)
RNA: GGGAGUUCUACAGUCCGACGAUCGCUUCGAUAUCCGCAUGCUAUGCAUCUGUCUCUCUGCCUCAUCCCCACACCGCCCUGCCACCCCCAGUCUUCUGUCUAUUGGUUCCAGGCUGGAAGCAAGAGAUAAGGCUGGCCUCCUGUGCCCCAUUGCCAUUUCACCCUAGCUCAAAGUCCAGGAGCCAGGCUUCCAGAAAGGCUCUUCAAGAGCAAGCUUAAGGAAAUACAGUGAGCCAAGUGGCUGUAUGAUAUGGUAUGGUAUGGUAUGGUAUGGUAUGGUAUGGUAUGCACAUGUGUGUGCAUGCUCUUGCGGUCGCACUAGUGUGGAAUUCUCGGGUGUCAAGG
B9: ENSMUSG00000028439.140|Fam219a (ssRNA)
RNA: GGGAGUUCUACAGUCCGACGAUCGCUUCGAUAUCCGCAUGCUAUCAUCCCCACACCGCCCUGCCACCCCCAGUCUUCUGUCUAUUGGUUCCAGGCUGGAAGCAAGAGAUAAGGCUGGCCUCCUGUGCCCCAUUGCCAUUUCACCCUAGCUCAAAGUCCAGGAGCCAGGCUUCCAGAAAGGCUCUUCAAGAGCAAGCUUAAGGAAAUACAGUGAGCCAAGUGGCUGUAUGAUAUGGUAUGGUAUGGUAUGGUAUGGUAUGGUAUGGUAUGCACAUGUGUGUGCAUGUGUGUGUGCCUGUGUGUGCUCUUGCGGUCGCACUAGUGUGGAAUUCUCGGGUGUCAAGG
B10: ENSMUSG00000028439.138|Fam219a (ssRNA)
RNA: GGGAGUUCUACAGUCCGACGAUCGCUUCGAUAUCCGCAUGCUAUGUCUCUCUGCCUCAUCCCCACACCGCCCUGCCACCCCCAGUCUUCUGUCUAUUGGUUCCAGGCUGGAAGCAAGAGAUAAGGCUGGCCUCCUGUGCCCCAUUGCCAUUUCACCCUAGCUCAAAGUCCAGGAGCCAGGCUUCCAGAAAGGCUCUUCAAGAGCAAGCUUAAGGAAAUACAGUGAGCCAAGUGGCUGUAUGAUAUGGUAUGGUAUGGUAUGGUAUGGUAUGGUAUGGUAUGCACAUGUGUGUGCAUGUGUGUGCUCUUGCGGUCGCACUAGUGUGGAAUUCUCGGGUGUCAAGG
B11: ENSMUSG00000004113.485|Cacna1b (ssRNA)
RNA: GGGAGUUCUACAGUCCGACGAUCGCUUCGAUAUCCGCAUGCUACCUUUGACUAGUUUGCUGCCUGAAUAAUAUUUACAAACUAAACUUUGGAUUCUGCUCUUGUUUCUACAAUGAUUUUUUGUAUAAAGCAAAGUCCUUGGAUUAAAUAAAAACAACCCAAAAAAAAAAUCAAAAUCAAAACCCAGGAUGCAACUGGGUGAUACCUGAGGACAGUGUGUCUCAGUGCGUCGGUGGAGAGGGUAUACUGCCAGGAGAGCUCAAGAAAAAUUGAGAACUUCAGCAAAGUGCCUGUGAGCACUUGGCUCUUGCGGUCGCACUAGUGUGGAAUUCUCGGGUGUCAAGG
B12: ENSMUSG00000035202.103|Lars2|4:8 (ssRNA)
RNA: GGGAGUUCUACAGUCCGACGAUCGCUUCGAUAUCCGCAUGCUAGCUACACACUCCAGUGUCUUUUACCAUCACAGGCCCUGGCUCUGUGCUACCUCCCUAGAAUACCUGUGGUUCAUCACCUUCAGCUCACACUCCAUUCAGACAAUGCUCACUUAGGCCUACAAGCAAGGGAGAGGCUUAAGCACAAGGUCUUUAAGCUUGAUACUGUGCCUGGUCUCAAUGCCUAGAAAUUCCAACUUAACUGUCGCUAUCAUAAAGGAUUUUAAAUUUUUUUACAAGUGAGAACCUAGCAUGUCAAGGUCCUCUUGCGGUCGCACUAGUGUGGAAUUCUCGGGUGUCAAGG
B13: ENSMUSG00000022095.202|Fam160b2 (ssRNA)
RNA: GGGAGUUCUACAGUCCGACGAUCGCUUCGAUAUCCGCAUGCUAGCCGGGCACAGGUUGCCAGGAGGUGACAUGAAAGAGGAGGAAACUCCAUGACCUCUACAUCCCCCGCAGUCCUCCCAGCGGGGGAGGACUUCUCUGCUGCUCCGAAGAACAUCAUGCACUCCUGUGUGUGUGUGUGAGUGUGUGUGUGUGUGUGUGUGUGUGUGUGUGUGUAUGUGUGUGUAUAUGUGUGUGUGUGUGUGUAUGUGUGUGUGUGUGUGUGAGUGAGUGUGUGUGUGUGUGUGUGUGUGUGAGUGUGUGUGCUCUUGCGGUCGCACUAGUGUGGAAUUCUCGGGUGUCAAGG
B14: ENSMUSG00000022095.200|Fam160b2 (ssRNA)
RNA: GGGAGUUCUACAGUCCGACGAUCGCUUCGAUAUCCGCAUGCUACCACCUCUCGAAGCCGGGCACAGGUUGCCAGGAGGUGACAUGAAAGAGGAGGAAACUCCAUGACCUCUACAUCCCCCGCAGUCCUCCCAGCGGGGGAGGACUUCUCUGCUGCUCCGAAGAACAUCAUGCACUCCUGUGUGUGUGUGUGAGUGUGUGUGUGUGUGUGUGUGUGUGUGUGUGUGUAUGUGUGUGUAUAUGUGUGUGUGUGUGUGUAUGUGUGUGUGUGUGUGUGAGUGAGUGUGUGUGUGUGUGUGUGUGUGCUCUUGCGGUCGCACUAGUGUGGAAUUCUCGGGUGUCAAGG
B15: ENSMUSG00000022095.199|Fam160b2 (ssRNA)
RNA: GGGAGUUCUACAGUCCGACGAUCGCUUCGAUAUCCGCAUGCUACCCAUGCCACCUCUCGAAGCCGGGCACAGGUUGCCAGGAGGUGACAUGAAAGAGGAGGAAACUCCAUGACCUCUACAUCCCCCGCAGUCCUCCCAGCGGGGGAGGACUUCUCUGCUGCUCCGAAGAACAUCAUGCACUCCUGUGUGUGUGUGUGAGUGUGUGUGUGUGUGUGUGUGUGUGUGUGUGUGUAUGUGUGUGUAUAUGUGUGUGUGUGUGUGUAUGUGUGUGUGUGUGUGUGAGUGAGUGUGUGUGUGUGUGUGCUCUUGCGGUCGCACUAGUGUGGAAUUCUCGGGUGUCAAGG

In the test the target is TDP-43 (Homo sapiens, UniProt Q13148 1-414). The experiment in a line: RNA Bind-n-Seq with designed 260-mer pool; 25 mM Tris-HCl, 150 mM KCl, 3 mM MgCl2, BSA (printed 500 mg/mL), 20 units/mL SUPERase IN; pH not stated; 500 nM RNA pool, 1 h, 4 C; TDP-43 5, 50, 500 nM; high values mean tight binding. Particulars: protein: recombinant; tags: SBP (GST cleaved off with PreScission; pGEX-GST-SBP). The method, boiled down: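 Duplicate measurements used two independent batches of recombinant SBP-tagged TDP-43, which was captured on streptavidin beads at 5, 50 or 500 nM. The beads were incubated with 500 nM of an in vitro-transcribed 260-nt 3′ UTR oligo pool for 1 h at 4 °C in 25 mM Tris-HCl, 150 mM KCl, 3 mM MgCl2, BSA and SUPERase IN. After washing, biotin elution, reverse transcription, PCR amplification and sequencing, binding was expressed as R: each oligo's normalized read abundance in the bound sample over its abundance in input.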
Sequence of TDP-43 (Q13148 whole entry): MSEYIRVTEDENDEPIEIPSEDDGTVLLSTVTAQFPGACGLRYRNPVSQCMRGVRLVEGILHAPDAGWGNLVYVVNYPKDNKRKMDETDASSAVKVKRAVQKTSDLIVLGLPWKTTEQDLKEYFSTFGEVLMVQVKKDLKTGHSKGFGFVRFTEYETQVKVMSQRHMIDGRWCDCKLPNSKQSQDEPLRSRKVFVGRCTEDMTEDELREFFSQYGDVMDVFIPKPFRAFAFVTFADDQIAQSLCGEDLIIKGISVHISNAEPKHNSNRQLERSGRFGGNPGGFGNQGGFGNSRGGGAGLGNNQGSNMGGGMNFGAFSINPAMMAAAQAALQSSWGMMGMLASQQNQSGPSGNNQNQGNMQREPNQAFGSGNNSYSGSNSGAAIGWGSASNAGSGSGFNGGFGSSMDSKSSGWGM
Regarding B1, the binding signal was 0.391 R (bound/input frequency ratio).

Take B2: the binding signal was 2.98 R (bound/input frequency ratio).

In the case of B3, the binding signal was 0.758 R (bound/input frequency ratio).

Turning to B4, the binding signal was 1.6 R (bound/input frequency ratio).

Regarding B5, the binding signal was 7.16 R (bound/input frequency ratio).

Regarding B6, the binding signal was 3.58 R (bound/input frequency ratio).

As for B7, the binding signal is 7.43 R (bound/input frequency ratio).

With B8, the binding signal is 1.7 R (bound/input frequency ratio).

With B9, the binding signal is 2.02 R (bound/input frequency ratio).

Regarding B10, the binding signal was 1.6 R (bound/input frequency ratio).

For B11, the binding signal is 0.542 R (bound/input frequency ratio).

On to B12, for which the binding signal was 0.427 R (bound/input frequency ratio).

Turning to B13, the binding signal was 7.21 R (bound/input frequency ratio).

On to B14, for which the binding signal is 7.08 R (bound/input frequency ratio).

Regarding B15, the binding signal is 8.67 R (bound/input frequency ratio).
